Source: PubChem BioAssay
Cy5 interf NS3h: Cy5 fluorescence quenchers or enhancers, artefact control for HCV NS3 helicase inhibitor project, biochemical, ChemBridge library, Cy5 readout; Cy5-dT15 DNA with NS3h, fluorescence interference; actives lie on both sides; signal over control mean, under 1 quenches; fluorescence interference ratio at 100 µM; actives 6% (n = 16,000); AID 720488, 2013;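 active = compound fluorescence over control fluorescence at most 0.8, a quencher, or at least a set upper limit, an enhancer; inactive = ratio between 0.8 and the set upper limit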
HCV NS3h FP: HCV NS3 helicase inhibitors, primary screen, biochemical, fluorescence polarization, ChemBridge library; NS3h Cy5-dT15 DNA binding; actives 1.6% (n = 16,000); Hepatitis C virus NS3 helicase; inhibition, % at 100 µM;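 active = inhibition above the average over every tested compound plus 3 SD, cut at about 40% in these data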
Each line names hits and unclear results; the compound was inactive in the other large screens. Compounds with a hit are over-represented: about 6.9% of the library has one in this group of screens.

COc1cc(Br)cc(/C=C2\C(=O)NN(c3ccccc3)C2=O)c1O	HCV NS3h FP 45.1
Cc1ccc(C(=O)N/C(=C\c2ccc(Cl)cc2)C(=O)NCC(C)C)cc1	HCV NS3h FP 41
O=C1/C(=C\c2cccc(C(F)(F)F)c2)SC(=S)N1c1cccc(Cl)c1	none
CCOc1cc(OCC)cc(C(=O)Nc2cc(C)ccn2)c1	none
Cc1ccccc1OCc1nc(-c2ccc(Cl)cc2)no1	none
CC(c1ccccc1)c1nnc(NC(=O)c2cccs2)s1 (stereo not given)	none
COC(=O)c1ccccc1NC(=O)CSc1nnc(-c2cccc(F)c2)n1-c1ccccc1	none
COc1cc(/C=c2\sc3nc4ccccc4n3c2=O)ccc1OC(=O)c1ccc(F)cc1	none
COC(=O)c1ccccc1P(=O)(c1ccccc1)c1ccccc1	none
CC(C)(C)c1ccc(C(CC(=O)c2ccc(Br)cc2)S(=O)(=O)c2ccccc2)cc1 (stereo not given)	Cy5 interf NS3h 0.539
CCOc1c(Br)cc(/C=C(\C#N)c2nn(CCO)c(N)c2C#N)cc1OC	Cy5 interf NS3h 0.792
O=C(Nc1ccc(Cl)cc1)Nc1nnc(-c2cccs2)s1	Cy5 interf NS3h 0.69
CCOc1ccccc1NC1=C(Cl)C(=O)N(c2ccc(C)cc2)C1=O	none
CCOc1ccc(NC(=O)c2cccc(Oc3ccccc3)c2)c([N+](=O)[O-])c1	none
Cc1cc(OCC(=O)Nc2ccc(I)cc2Cl)ccc1Cl	none
O=C(CCCC(=O)OCC(F)(F)C(F)F)Nc1ccc(F)cc1F	none
O=C1NC(=O)/C(=C/c2ccccc2[N+](=O)[O-])S1	none
Cc1ccc(N)cc1NC(=O)c1ccccc1	none
COc1ccc(NC(=O)/C(C#N)=C/c2ccc(-c3ccc([N+](=O)[O-])cc3Cl)o2)cc1	none
Cc1cccc(N2C(=O)NC(=O)/C(=C\c3ccc(OCc4cccc(C(=O)O)c4)cc3)C2=O)c1	Cy5 interf NS3h 1.3
O=P(O)(O)CP(=O)(c1ccccc1)c1ccccc1	Cy5 interf NS3h 0.76
COC(=O)c1ccc(OCC(O)CN(C)C)cc1 (stereo not given)	Cy5 interf NS3h 0.76
COc1ccc(OC)c(CN2CCN(Cc3ccc(OC)c(Br)c3)CC2)c1	none
Cc1csc(Nc2ccccc2)[n+]1CCO	Cy5 interf NS3h 1.2
C=CCN1C(=O)/C(=C\c2ccccc2OCc2ccc(Cl)cc2)SC1=S	none
Cc1ccc(-c2nc3ccccc3s2)cc1NC(=O)COc1ccccc1[N+](=O)[O-]	none
Cc1ccc(S(=O)(=O)NC(=NC(Cc2ccccc2)C(=O)O)c2ccccc2)cc1 (stereo not given)	Cy5 interf NS3h 0.74
CCOC(=O)c1cnn2c(C(F)(F)F)cc(-c3ccco3)nc12	none
Cc1ccc(C(=O)O/N=C(/N)c2ccc(Br)cc2)cc1[N+](=O)[O-]	Cy5 interf NS3h 0.78
N#C/C(=C\c1ccc(-c2ccc(Cl)cc2)o1)C(=O)Nc1cccc2ncccc12	Cy5 interf NS3h 0.547
CC(C)C(=O)Nc1ccc(Br)cc1C(=O)O	none
CCCc1cc(=O)n2[nH]c(-c3ccc(C)cc3)cc2n1	Cy5 interf NS3h 1.2
CC(=O)Nc1cc(-c2nc3ccccc3s2)ccc1Cl	Cy5 interf NS3h 0.74
COCc1cc(=O)n2[nH]c(-c3ccc(Cl)cc3)cc2n1	none
CC(C)NC(=O)c1cnn2c1NC(c1ccc(Br)cc1)CC2C(F)(F)F (stereo not given)	none
COC(=O)c1ccccc1NC(=O)Cn1cnc([N+](=O)[O-])n1	Cy5 interf NS3h 0.686
Cc1ccccc1N1C(=O)/C(=C/c2cc(C)n(-c3cccnc3)c2C)C(=O)NC1=S	none
CN(C)CC#CC(O)(c1ccccc1)c1ccccc1	none
O=C(Nc1ccc(Cl)cc1)Nc1nnc(C23CC4CC(CC(C4)C2)C3)s1	none
CCOc1cc(C(=O)Nc2ccc(F)cc2)cc(OCC)c1OCC	Cy5 interf NS3h 0.71
O=C(NCc1ccc(Cl)cc1)c1cccc(Br)c1	none
COc1ccccc1-c1coc2cc(OC(=O)c3c(Cl)ccc(Cl)c3OC)ccc2c1=O	none
Cc1cc(OCc2nc(-c3ccccc3)no2)cc(C)c1Cl	none
COc1ccc(NC(=O)C(=O)NCCN2CCN(C(=O)c3ccccc3Cl)CC2)cc1	none
COC(=O)CNC(=O)c1cccc([N+](=O)[O-])c1	none
CC12c3ccccc3C(c3ccccc31)C1C(=O)NNC(=O)C12 (stereo not given)	Cy5 interf NS3h 0.665
O=C(CSc1nc2ccccc2o1)OCC(=O)c1ccc(F)cc1	none
Cc1nc2ccccc2n1S(=O)(=O)c1ccc(Br)cc1	none
Cc1ccc(N=C2NC(=O)/C(=C\c3cccc(Br)c3)S2)cc1C	Cy5 interf NS3h 0.792
COc1ccc(CN2CCN(Cc3cccnc3)CC2)c(OC)c1OC	none
COc1cccc(/C=C2/C(=O)NN(c3ccc(Br)cc3)C2=O)c1	none
COc1ccc(C(=O)CSc2nc3ccc([N+](=O)[O-])cc3[nH]2)cc1	Cy5 interf NS3h 0.662
Cc1cccc(/C=C2/SC(=S)N(C)C2=O)c1	Cy5 interf NS3h 0.678
Cc1ccc(-c2nnc(Nc3ccc4c(c3)ncn4C)c3ccccc23)cc1	none
O=C(c1nn2c(C(F)(F)F)cc(-c3ccccc3)nc2c1Cl)N1CCCC1	none
CN(C)c1ccc(/C=N\N=C2/SC(CC(=O)O)C(=O)N2c2ccc(O)cc2)cc1 (stereo not given)	none
COc1ccccc1/C=N\N=C1/NC(=O)C(CC(=O)Nc2cccc(C)c2C)S1 (stereo not given)	none
Cc1cc(-c2ccccc2)nc2cc(C(=O)Nc3ccc(Cl)cc3)nn12	none
Cc1sc(NC(=O)c2ccc(F)cc2)c(C(=O)O)c1C	Cy5 interf NS3h 0.7
Cc1ccc(N=Cc2ccc([N+](=O)[O-])s2)c(C)c1	Cy5 interf NS3h 0.8
Cc1ccc(/C=C2N=C(/C=C/c3ccccc3)OC/2=O)s1	none
COc1ccc(Br)cc1/C=C1/SC(=S)N(Cc2ccccc2)C1=O	Cy5 interf NS3h 0.69
O=C1/C(=C/c2ccc(F)cc2)SC(=S)N1C1CCS(=O)(=O)C1 (stereo not given)	none
COC(=O)Cn1cnc(=O)c(C#N)c1C	none
CC(C)COc1ccc(C(=O)Nc2cccc3ccccc23)cc1	none
O=C(c1cc2n(n1)C(C(F)(F)F)CC(c1ccccc1)N2)N1CCOCC1 (stereo not given)	none
S=C(c1cccc(OCc2ccccc2)c1)N1CCOCC1	Cy5 interf NS3h 0.64
COc1ccc(C(=O)/C=C/c2ccc(-c3cccc(C(F)(F)F)c3)o2)cc1	none
COc1cc(C(=O)O)c(-n2c(C)ccc2C)cc1OC	Cy5 interf NS3h 1.4
Cc1ccc(S(=O)(=O)N2CCN(Cc3ccccc3[N+](=O)[O-])CC2)cc1	none
CCOc1ccc(C=C2C(=O)NC(=S)NC2=O)cc1Cl	none
CCOC(=O)Cc1nnc(Nc2ccc(Nc3nnc(CC(=O)OCC)c4ccccc34)cc2)c2ccccc12	none
Cc1c(Cl)cccc1NC(=O)Cn1cnc([N+](=O)[O-])n1	none
Cc1ccc(OCC(=O)Nc2ccc(Cl)cn2)c(Br)c1	none
CCOc1c(/C=C2\C(=O)NN(c3ccccc3)C2=O)cccc1OC	none
O=C(CO/N=C\c1ccccc1)N=Nc1c(O)[nH]c2ccc(Br)cc12	Cy5 interf NS3h 0.78
CS(=O)(=O)N1CCN(C(=O)c2ccccc2F)CC1	Cy5 interf NS3h 0.7
O=C(Nc1ccc(Cl)cn1)c1ccc(-c2ccc([N+](=O)[O-])cc2)o1	none
CC1(C)C/C(=N/O)c2cc3c(nc2C1)CCCC3	none
Cc1ccsc1C1Nc2ccc3ccccc3c2C2=C1C(=O)CC(C)(C)C2 (stereo not given)	none
Cc1c(NC(=O)CN(c2cccc(Cl)c2)S(=O)(=O)c2ccccc2)c(=O)n(-c2ccccc2)n1C	none
Cc1cc(=O)[nH]c(SCCOc2ccccc2C)n1	none
CCC(C)c1ccc(OCCOc2ccc(C=C3C(=O)NC(=S)NC3=O)cc2)cc1 (stereo not given)	HCV NS3h FP 46
